# MBNL1-CUG inh – blocks human MBNL1 binding to CUG repeat RNA; TR-FRET MBNL1-His/biotin-(CUG)12 binding, 665/545 ratio; Potency, µM (series often up to 57.5 µM), for inactives: at the top dose activity change, negative = inhibition, usual class: inhibitors; actives 0.036% (n = 280,000); AID 2675; active = well fitted inhibition curve with a large enough effect in the signal ratio, with a control signal flat, not every such curve was filed as active; inconclusive = small, poorly fitted or top-dose-only effect, or effect the other way, or a change in a side signal; inactive = no such curve, though single readings can be large or run the other way; the % refers to the signal ratio; note: % is set by controls: 0 for no effect and ±100 for the full control effect
# Target sequence (Q9NR56 whole entry, looked up): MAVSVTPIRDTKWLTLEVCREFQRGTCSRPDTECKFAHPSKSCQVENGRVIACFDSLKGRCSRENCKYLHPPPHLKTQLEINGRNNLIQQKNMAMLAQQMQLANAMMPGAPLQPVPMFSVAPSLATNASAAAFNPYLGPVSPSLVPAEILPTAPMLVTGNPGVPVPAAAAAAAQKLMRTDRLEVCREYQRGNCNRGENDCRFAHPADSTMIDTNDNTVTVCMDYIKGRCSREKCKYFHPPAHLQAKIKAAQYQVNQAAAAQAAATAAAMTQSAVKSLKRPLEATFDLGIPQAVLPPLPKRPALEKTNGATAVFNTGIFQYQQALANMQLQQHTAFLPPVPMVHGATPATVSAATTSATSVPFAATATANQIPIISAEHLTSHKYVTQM
#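 Inhibition of protein-RNA binding appears as loss of TR-FRET between terbium anti-His antibody on MBNL1-His and streptavidin-XL665 on biotin-(CUG)12. Activity is normalized to buffer-only and uninhibited-complex controls.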
# aSyn yeast inh – inhibitors of alpha-synuclein toxicity in yeast; Yeast expressing alpha-synuclein, growth rescue, BacTiter-Glo, 24 h; Potency, µM (series often up to 46.1 µM), without a hit: at the top dose growth rescue (activation), usual class: activators; actives 0.14% (n = 370,000); AID 652106; note: % of control where 0% means no effect; nearly all actives have a fitted effect of over 65% in size
#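 Rescue of yeast growth: cells expressing toxic alpha-synuclein, induced in galactose at OD600 0.02, incubated with compound 24 h at 30 C. ATP luminescence quantified growth; inhibitors of toxicity appear as activators.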
# TDP-43 yeast inh – inhibitors of TDP-43 toxicity in yeast | TDP-43 expressing yeast growth rescue, BacTiter-Glo, 24 h | Potency, µM (titrated, usually from 46.1 µM), without a hit: at the highest dose growth rescue (activation), actives largely listed as activators | actives 1.8% (n = 410,000) | AID 652104; note: % of control where 0% means no effect; nearly all actives have a fitted effect of over 50% in size
#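 Yeast cells expressing TDP-43 under galactose induction are exposed to compounds for 24 hr at 30 deg C. BacTiter-Glo luminescence measures growth, so protective compounds score as activators.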
# GRP78 ERSR act – ER stress response induction in glioma; U87-MG GRP78 promoter luciferase reporter, 16 h; Potency, µM, inactives show at the highest dose activation, hits mostly activators; actives 0.02% (n = 420,000); AID 602332; note: series mostly up to about 76 µM; % of control where 0% means no effect; nearly all actives have a fitted effect of over 35% in size
#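 Stably transfected U87-MG glioma cells carrying a GRP78-based luciferase sensor; 16 h compound incubation. Luminescence end-point read 10 min after Bright-Glo addition at room temperature.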
# FUS yeast rescue – FUS proteinopathy suppression in yeast; Potency, µM (series often up to 76.6 µM), actives largely listed as activators; S. cerevisiae FUS-expressing, growth rescue, OD600, 24 h; actives 0.24% (n = 390,000); AID 1347120;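 note: plate controls were DMSO vehicle for no effect and reference control for full effect; nearly all actives have a fitted effect of over 55% in size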
#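 Read-out: OD at 600 nm after 24hr at 30C, reporting rescue of FUS-induced yeast toxicity. Cells at OD 0.005 in galactose (2%) minimal medium; compounds tested in a dilution series; CP55940 titration from 92uM final as control.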
# Abeta rescue – compounds reversing amyloid beta toxicity in yeast; yeast expressing A-beta42, growth rescue, OD600, 48 h; response scale: 0% DMSO, 100% iron-clioquinol control; Potency, µM (titrated, usually from 46.1 µM), most hits filed as activators; actives 0.063% (n = 410,000); AID 1347071; note: nearly all actives have a fitted effect of over 55% in size
#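 Growth rescue measured by 600 nm absorbance after 48 h yeast culture at 30 C with compound. Values normalized between DMSO and an equimolar ferric chloride plus clioquinol control.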
# Active calls of the source: *; i = inactive; u = inconclusive; x = not tested or not shown; [ ] = another dose, or the depositor's remark. Most compounds without a hit are left out; they make up all but 2% or so of the library. Unless noted, calls come from the whole dose curve; as a rule, active = well fitted curve in the direction sought with a large enough effect; inconclusive = small, poorly fitted or top-dose-only effect, or another doubt; inactive = no such curve, though single readings can be large; an effect the other way counts as inactive or inconclusive. Potency is the fitted concentration of half-maximal effect.
SMILES,MBNL1-CUG inh,aSyn yeast inh,TDP-43 yeast inh,GRP78 ERSR act,FUS yeast rescue,Abeta rescue
c1ccc(NC2=NCCN2CCCC2CCCCC2)cc1,x,16µM*,0%,-5%,i,i
Cc1nn(C)c2c1c(-c1ccccc1)cc(=O)n2C(C)C(=O)NCCc1ccc(Cl)cc1 (configuration not stated),x,x,22µM*,-5%,u,i
O=C(O)c1cc(O)ccc1N=Nc1ccccc1,u,0%,-9%,28µM*,i,i
O=[N+]([O-])c1ccc(NN=Cc2ccccc2O)nc1,x,25%,22µM*,4%,i,i
CC(=O)N1CCN(C(=O)CCNS(=O)(=O)c2ccc(Br)cc2)CC1,x,-3%,11%,-3%,i,i
CCCn1c(NC(=O)C2CCN(C(=O)c3ccccc3C)CC2)nc2ccccc21,x,1%,u,-3%,i,i
Cc1ccc(C)c(NC(=S)Nc2cccnc2)c1,-8%,2%,2%[9.22 µM],-3%,i,i
Cn1c(-c2ccccc2)cc2ccccc21,-3%,8%,0%,0%,i,i
Cc1cc(C)c(C(=O)NC2CC(C)(C)Cc3c2cnn3-c2ccccc2)o1 (configuration not stated),3%,-9%,16µM*,-6%,i,i
CCCCc1ccc(NC(=O)C(C)CC)cc1 (configuration not stated),13%,-13%,11µM*,-1%,i,i
O=C(O)c1ccc(Nc2nc(-c3ccccc3)nc3ccccc23)cc1,0%,-18%,22µM*,1%,i,i
COc1ccc([C@H]2CC(=O)C=C(c3cccc(C(C)C)c3)C2)cc1OC,x,-5%,20µM*,-4%,i,i
CC(C)c1ccc(Nc2c(-c3ccccc3O)nc3cnccn23)cc1,x,x,25µM*,u,i,i
O=C(NCc1ccc(Cl)cc1)c1csc(-c2cccnc2)n1,4%,-1%,16µM*,0%,i,i
COCCN=c1scc(-c2ccccc2)n1/N=C/c1c[nH]c2ccccc12,5%,2%,11µM*,6%,i,i
Cc1onc(-c2ccccc2Cl)c1C(=O)Oc1ccc(Br)cc1,x,x,-9%,-2%,i,i
CCCCCn1c(=O)c(C(=O)OCC)c(O)c2ccccc21,4%,13%,-7%,5%,i,i
COCCn1c(SCC(=O)Nc2ccc(NC(=O)c3ccco3)c(OC)c2)nc2ccccc2c1=O,0%,-9%,-3%,-3%,i,i
O=C(c1cccnc1)C1CCCN(Cc2ccc3c(c2)CN(C(=O)c2cccc(Cl)c2)CCO3)C1 (configuration not stated),x,x,x,0%,x,x
Cc1cccc(Nc2nc(-c3cccs3)cs2)n1,17%,-27%,u,-1%,i,i
O=C(OCc1cc(=O)n2ccsc2n1)c1ccc(OC(F)F)cc1,x,7%,7.1µM*,1%,i,i
O=C1/C(=C/c2cccc([N+](=O)[O-])c2)CCc2ccccc21,2%,5%,22µM*,-1%,x,i
Cn1ccc2c(-c3ccc4[nH]ccc4c3)cc3c(c21)C1CCC3O1 (configuration not stated),x,14%,16µM*,1%,i,i
CC1(C)N=C(N)N=C(N)N1c1ccc(Cl)cc1,x,x,x,-6%,x,x
OC1Cc2ccccc2C1Nc1cccc(C(F)(F)F)c1 (configuration not stated),x,u,13µM*,-1%,x,i
SMILES,MBNL1-CUG inh,aSyn yeast inh,TDP-43 yeast inh,GRP78 ERSR act,FUS yeast rescue,Abeta rescue
CC(C)Cn1c(N)c(C(=O)COC(=O)c2c(O)c(Cl)cc(Cl)c2Cl)c(=O)n(C)c1=O,x,-15%,25µM*,-2%,i,i
O=C(Nc1cccc(Oc2ccccc2)c1)C1Cc2c(-c3ccco3)ccnc2O1 (configuration not stated),x,-4%,18µM*,2%,i,i
CC1=CCC2C(=O)N(c3cccc(C(=O)Nc4ccc(Cl)cc4)c3)C(=O)C2C1 (configuration not stated),-3%,27%,u,-1%,i,14µM*
Cc1c(NC(=O)C2CCCN(S(=O)(=O)c3cccc4ccccc34)C2)c(=O)n(-c2ccccc2)n1C (configuration not stated),x,x,x,x,i,x
COc1cc(CN(C)C)cc(C=O)c1O,9%,-3%,-19%,-5%,i,i
O=C(Oc1ccccc1C(=O)Nc1ccccc1)c1ccccc1Br,0%,-2%,11µM*,9%,i,i
NC1=NC(c2cccc(Cl)c2)n2c(nc3ccccc32)N1 (configuration not stated),x,x,22%,-3%,i,i
N#Cc1cnn2c(-c3ccccc3)ccnc12,15%,10%,4%,4%,i,i
CSC1=NCCN1C(=O)Cc1ccc(-c2ccccc2)cc1,-3%,u,u,11%,u,i
Cc1ccc(S(=O)(=O)NC23CC4CC(CC(C4)C2)C3)cc1,x,-3%,u,-1%,i,i
C[C@H]1C2CC(OC(=O)Nc3cccc(Cl)c3)C(C2)[C@H]2CCCCN21 (some centres not stated),x,x,x,x,i,x
CCOC(=O)c1ccc2[nH]c3c(c2c1)CCCC3C(=O)OCC (configuration not stated),4%,-14%,u,5%,i,i
O=C1C=C(c2cccc(Cl)c2O)C[C@@H](c2ccc3c(c2)OCO3)C1,x,u,3.5µM*,-4%,i,i
O=S(=O)(CC1NCCc2ccccc21)NCCc1ccccc1 (configuration not stated),x,x,x,x,i,x
N#C/C(=C\c1ccc(OC(F)F)cc1)C(=O)N1CCCCC1,0%,13µM*,u,14%,i,i
COc1cc2c(c(OC)c1OC)-c1c(cc3c(c1OC)OCO3)CC(C)C(C)(O)C2 (configuration not stated),x,x,x,-3%,x,x
CCCc1nc2cccnc2n1C1CCN(C(=O)CC2NC(=O)c3ccccc32)CC1 (configuration not stated),x,x,x,4%,x,x
O=C(c1cc(-c2ccccc2)nc2ccccc12)N1CCN(c2ccccc2O)CC1,4%,-12%,u,-3%,u,i
COc1ccc(N2CCC(CNC(=S)Nc3ccc(C)cc3C)C2)cc1 (configuration not stated),-1%,-20%,u,-3%,u,22µM*
